Source: paper PMC5540273 (PLoS ONE, 2017)
Several values for one entry are separate records, joined by “and”; a condition that tells them apart may be missing. Equal entries are not always repeated. Where two headings read alike, the source gives them in different places.

Tests used:
BRSK1 = conditions: concentration: 1 μM, replicates: in singlicate; n = 1
BRSK2 = conditions: concentration: 1 μM, replicates: in singlicate; n = 1
BTK = conditions: concentration: 1 μM, replicates: in singlicate, n = 1
BUB1 = conditions: concentration: 1 μM, replicates: in singlicate, n = 1
CAMK1B = conditions: concentration: 1 μM, replicates: in singlicate, n = 1
CAMK1D = conditions: concentration: 1 μM, replicates: in singlicate, n = 1
CAMK1G = conditions: concentration: 1 μM, replicates: in singlicate; n = 1
CAMK1 = conditions: concentration: 1 μM, replicates: in singlicate, n = 1
CAMK2A = conditions: concentration: 1 μM, replicates: in singlicate; n = 1
CAMK2B = conditions: concentration: 1 μM, replicates: in singlicate; n = 1
CAMK2D = conditions: concentration: 1 μM, replicates: in singlicate; n = 1
CAMK2G = conditions: concentration: 1 μM, replicates: in singlicate, n = 1
CAMK4 = conditions: concentration: 1 μM, replicates: in singlicate; n = 1
CAMKK1 = conditions: concentration: 1 μM, replicates: in singlicate; n = 1
CAMKK2 = conditions: concentration: 1 μM, replicates: in singlicate; n = 1
CASK = conditions: concentration: 1 μM, replicates: in singlicate; n = 1
CDC2L1 = tested on: T1, CDC2L1; conditions: concentration: 1 μM, replicates: in singlicate; n = 1
T1 construct: gene CDK11B

CDC2L2 = conditions: concentration: 1 μM, replicates: in singlicate, n = 1
CDC2L5 = tested on: T2, CDC2L5; conditions: concentration: 1 μM, replicates: in singlicate, n = 1
T2 construct: gene CDK13

CDK11 = tested on: T3, CDK11; conditions: concentration: 1 μM, replicates: in singlicate, n = 1
T3 construct: gene CDK19
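Note: KINOMEscan kinase panel screen.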

COc1ccc(-c2nc3n(c2-c2ccncc2)CCC3)cc1 [SKF-104493]
%Inh (BRSK1): 0%
%Inh (BRSK2): 0%
%Inh (BTK; 1 µM): 14% and 0%
%Inh (BUB1; 1 µM): 67% and 78%
%Inh (CAMK1B; 1 µM): 0% and 26%
%Inh (CAMK1D; 1 µM): 12% and 7%
%Inh (CAMK1G): 0%
%Inh (CAMK1; 1 µM): 0% and 7%
%Inh (CAMK2A): 0%
%Inh (CAMK2B): 0%
%Inh (CAMK2D): 0%
%Inh (CAMK2G; 1 µM): 0% and 2%
%Inh (CAMK4): 0%
%Inh (CAMKK1): 0%
%Inh (CAMKK2): 0%
%Inh (CASK): 0%
%Inh (CDC2L1): 0%
%Inh (CDC2L2; 1 µM): 6% and 13%
%Inh (CDC2L5; 1 µM): 18% and 0%
%Inh (CDK11; 1 µM): 5% and 7%

Fc1cccc(COc2ccc(Nc3ncnc4sc(-c5ccc[nH]5)cc34)cc2Cl)c1 [GW707818]
%Inh (BRSK1): 1%
%Inh (BRSK2): 16%
%Inh (BTK): 5%
%Inh (BUB1): 25%
%Inh (CAMK1B): 9%
%Inh (CAMK1D): 22%
%Inh (CAMK1G): 0%
%Inh (CAMK1): 25%
%Inh (CAMK2A): 0%
%Inh (CAMK2B): 0%
%Inh (CAMK2D): 7%
%Inh (CAMK2G): 0%
%Inh (CAMK4): 5%
%Inh (CAMKK1): 0%
%Inh (CAMKK2): 16%
%Inh (CASK): 15%
%Inh (CDC2L1): 20%
%Inh (CDC2L2): 15%
%Inh (CDC2L5): 0%
%Inh (CDK11): 5%

CN1CCC(n2cnc(-c3ccc(F)cc3)c2-c2ccnc(NC3CCNCC3)n2)CC1 [SB-229482]
%Inh (BRSK1): 0%
%Inh (BRSK2): 0%
%Inh (BTK): 10%
%Inh (BUB1): 17%
%Inh (CAMK1B): 28%
%Inh (CAMK1D): 0%
%Inh (CAMK1G): 2%
%Inh (CAMK1): 0%
%Inh (CAMK2A): 0%
%Inh (CAMK2B): 0%
%Inh (CAMK2D): 7%
%Inh (CAMK2G): 0%
%Inh (CAMK4): 7%
%Inh (CAMKK1): 14%
%Inh (CAMKK2): 26%
%Inh (CASK): 20%
%Inh (CDC2L1): 0%
%Inh (CDC2L2): 8%
%Inh (CDC2L5): 31%
%Inh (CDK11): 0%

Cc1cc(N2CCC(NS(=O)(=O)c3ccc(F)cc3)CC2)nc(Nc2cccc(C#N)c2)n1.O=C(O)C(F)(F)F [GSK1653537]
%Inh (BRSK1): 7%
%Inh (BRSK2): 0%
%Inh (BTK): 0%
%Inh (BUB1): 0%
%Inh (CAMK1B): 0%
%Inh (CAMK1D): 8%
%Inh (CAMK1G): 0%
%Inh (CAMK1): 16%
%Inh (CAMK2A): 0%
%Inh (CAMK2B): 0%
%Inh (CAMK2D): 3%
%Inh (CAMK2G): 1%
%Inh (CAMK4): 0%
%Inh (CAMKK1): 5%
%Inh (CAMKK2): 0%
%Inh (CASK): 0%
%Inh (CDC2L1): 0%
%Inh (CDC2L2): 0%
%Inh (CDC2L5): 0%
%Inh (CDK11): 0%

Clc1ccc(-c2cc(-c3c[nH]nc3-c3ccccn3)ccn2)cc1 [GW681251]
%Inh (BRSK1): 0%
%Inh (BRSK2): 0%
%Inh (BTK): 0%
%Inh (BUB1): 31%
%Inh (CAMK1B): 0%
%Inh (CAMK1D): 2%
%Inh (CAMK1G): 0%
%Inh (CAMK1): 0%
%Inh (CAMK2A): 0%
%Inh (CAMK2B): 0%
%Inh (CAMK2D): 0%
%Inh (CAMK2G): 8%
%Inh (CAMK4): 0%
%Inh (CAMKK1): 0%
%Inh (CAMKK2): 0%
%Inh (CASK): 44%
%Inh (CDC2L1): 0%
%Inh (CDC2L2): 0%
%Inh (CDC2L5): 0%
%Inh (CDK11): 0%

N#Cc1ccc(Oc2ccc(Nc3ncnc4cc[nH]c34)cc2Cl)cc1
%Inh (BRSK1): 3%
%Inh (BRSK2): 0%
%Inh (BTK): 0%
%Inh (BUB1): 12%
%Inh (CAMK1B): 0%
%Inh (CAMK1D): 33%
%Inh (CAMK1G): 17%
%Inh (CAMK1): 24%
%Inh (CAMK2A): 21%
%Inh (CAMK2B): 22%
%Inh (CAMK2D): 13%
%Inh (CAMK2G): 10%
%Inh (CAMK4): 3%
%Inh (CAMKK1): 6%
%Inh (CAMKK2): 11%
%Inh (CASK): 0%
%Inh (CDC2L1): 14%
%Inh (CDC2L2): 10%
%Inh (CDC2L5): 0%
%Inh (CDK11): 3%

CCC(CC)(CC)n1cnc2c(N)ncnc21 [SKF-97620]
%Inh (BRSK1): 0%
%Inh (BRSK2): 15%
%Inh (BTK): 0%
%Inh (BUB1): 48%
%Inh (CAMK1B): 18%
%Inh (CAMK1D): 4%
%Inh (CAMK1G): 6%
%Inh (CAMK1): 3%
%Inh (CAMK2A): 0%
%Inh (CAMK2B): 0%
%Inh (CAMK2D): 0%
%Inh (CAMK2G): 0%
%Inh (CAMK4): 8%
%Inh (CAMKK1): 0%
%Inh (CAMKK2): 0%
%Inh (CASK): 42%
%Inh (CDC2L1): 0%
%Inh (CDC2L2): 0%
%Inh (CDC2L5): 20%
%Inh (CDK11): 0%

Cc1ccc(C)c(NC(=O)NCCNc2ccnc(Nc3ccc(F)cc3)n2)c1 [GSK1379878]
%Inh (BRSK1): 0%
%Inh (BRSK2): 0%
%Inh (BTK): 0%
%Inh (BUB1): 14%
%Inh (CAMK1B): 28%
%Inh (CAMK1D): 2%
%Inh (CAMK1G): 62%
%Inh (CAMK1): 5%
%Inh (CAMK2A): 0%
%Inh (CAMK2B): 0%
%Inh (CAMK2D): 18%
%Inh (CAMK2G): 21%
%Inh (CAMK4): 0%
%Inh (CAMKK1): 0%
%Inh (CAMKK2): 2%
%Inh (CASK): 0%
%Inh (CDC2L1): 0%
%Inh (CDC2L2): 17%
%Inh (CDC2L5): 0%
%Inh (CDK11): 6%

CS(=O)(=O)CCNCc1nc(-c2ccc3ncnc(Nc4ccc(OCc5cccc(F)c5)c(Cl)c4)c3c2)cs1.Cl [GW583340]
%Inh (BRSK1): 0%
%Inh (BRSK2): 0%
%Inh (BTK): 0%
%Inh (BUB1): 0%
%Inh (CAMK1B): 6%
%Inh (CAMK1D): 15%
%Inh (CAMK1G): 2%
%Inh (CAMK1): 20%
%Inh (CAMK2A): 0%
%Inh (CAMK2B): 0%
%Inh (CAMK2D): 23%
%Inh (CAMK2G): 22%
%Inh (CAMK4): 0%
%Inh (CAMKK1): 0%
%Inh (CAMKK2): 28%
%Inh (CASK): 0%
%Inh (CDC2L1): 11%
%Inh (CDC2L2): 25%
%Inh (CDC2L5): 0%
%Inh (CDK11): 12%

O=C(c1ccc(-c2cc(-c3c[nH]nc3-c3ccccn3)ccn2)cc1)N1CCCC1 [GW792479]
%Inh (BRSK1): 0%
%Inh (BRSK2): 2%
%Inh (BTK): 24%
%Inh (BUB1): 20%
%Inh (CAMK1B): 0%
%Inh (CAMK1D): 30%
%Inh (CAMK1G): 0%
%Inh (CAMK1): 32%
%Inh (CAMK2A): 1%
%Inh (CAMK2B): 5%
%Inh (CAMK2D): 3%
%Inh (CAMK2G): 56%
%Inh (CAMK4): 0%
%Inh (CAMKK1): 23%
%Inh (CAMKK2): 46%
%Inh (CASK): 21%
%Inh (CDC2L1): 0%
%Inh (CDC2L2): 7%
%Inh (CDC2L5): 15%
%Inh (CDK11): 5%
